# Screening results: PubChem BioAssay, National Center for Advancing Translational Sciences (NCATS)
# HT1080-NT tox = qHTS for induction of synthetic lethality in tumor cells producing 2HG: qHTS for the HT-1080-NT fibrosarcoma cell line. HT-1080-NT fibrosarcoma viability, CellTiter-Glo ATP luminescence, 48 h. Potency, µM (titrated, usually from 46.1 µM), without a hit: top-dose activity, negative = less viability, actives largely listed as cytotoxic. 360,000 tested, 1.6% active;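 note: NT is the 2HG producing partner of a matched IDH1 knockdown line; potency is the fitted concentration of half-maximal effect; 0% = DMSO-treated cells and -100% = media-only wells without cells; nearly all actives have a fitted effect of over 55% in size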
#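 750 cells/well, RPMI + 5% FBS; 2 h settle, compound pin-transfer, 48 h at 37 degrees C. CellTiter-Glo 10 min RT, luminescence. Normalized to DMSO and media-only wells.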
# TDP1 cell CPT = qHTS for Inhibitors of human tyrosyl-DNA phosphodiesterase 1 (TDP1): qHTS in cells in presence of CPT; chicken DT40 Tdp1-/-;hTDP1 cells + 20 nM CPT, ATP luminescence, 48 h; Potency, µM (top dose mostly 46.2 µM), inactives show at the highest dose activity change, negative = growth inhibition, most hits filed as inhibitors; 420,000 tested, 12% active; note: potency is the fitted concentration of half-maximal effect; nearly all actives have a fitted effect of over 55% in size
#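 Cell growth measured by CellTiter-Glo luminescence after a minimum 48 h, 37 C compound exposure with 20 nM CPT in Tdp1-knockout DT40 cells stably expressing hTDP1, seeded 400/well; qHTS titration format.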
# IL1B secr inh = qHTS for Inhibitors of Inflammasome Signaling: IL-1-beta AlphaLISA Primary Screen; THP-1 LPS/ATP IL-1B secretion, AlphaLISA, 16 h; active compounds read low; activity change, % at 57.5 µM; 360,000 tested, 4.7% active; AID 743279, 2014; in the data active = activity change below about -50%; inconclusive = mostly about -30% to -49%
#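 THP-1 cells pretreated 1 hr with compounds (up to 57.5 uM final), then stimulated with LPS (250 ng/mL final) plus ATP (1.25 mM final); secreted IL-1B measured by AlphaLISA after 16 hr, decreased signal indicating inhibition.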
# ELG1 DNA repair = qHTS screen for small molecules that inhibit ELG1-dependent DNA repair in human embryonic kidney (HEK293T) cells expressing luciferase-tagged ELG1; Potency, µM (doses to about 46.1 µM), inactives show at the highest dose activity change, negative = inhibition, most hits filed as inhibitors; 330,000 tested, 2.3% active; AID 504467, 2011; HEK293T ELG1-luciferase reporter, luminescence, 16 h; DNA damage induced by 5-fluorouridine; note: potency is the fitted concentration of half-maximal effect; nearly all actives have a fitted effect of over 55% in size
#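 Step one: seed 2,000 cells per well. Step two: pin-transfer compound or DMSO alongside 5-fluorouridine. Step three: incubate 16 hr, 37 °C, 5% CO2. Step four: add ONE-Glo, wait 30 min, read luminescence.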
# HT1080 IDH1KD tx = qHTS for induction of synthetic lethality in tumor cells producing 2HG: qHTS for the HT-1080-IDH1KD cell line | HT-1080 IDH1 knockdown viability, ATP luminescence, 48 h | Potency, µM (series often up to 46.1 µM), without a hit: top-dose activity, negative = toxicity, actives largely listed as cytotoxic | 360,000 tested, 2% active;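 note: potency is the fitted concentration of half-maximal effect; 0% = DMSO wells and -100% = cell-free medium wells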
#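 After a 2 h attachment period, IDH1KD HT-1080 cells took pin-transferred compound for 48 h at 37 °C; ATP-based luminescence after 10 min room-temperature reagent incubation reported viability.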
# TDP1 cell noCPT = qHTS for Inhibitors of human tyrosyl-DNA phosphodiesterase 1 (TDP1): qHTS in cells in absence of CPT; DT40 Tdp1-/- hTDP1 cells, no CPT, ATP luminescence, 48 h; Potency, µM (doses to about 46.2 µM), for the others: at the highest dose activity change, negative = growth inhibition, usual class: inhibitors; 420,000 tested, 15% active; AID 686978, 2013; note: potency is the fitted concentration of half-maximal effect; nearly all actives have a fitted effect of over 55% in size
#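 DT40 Tdp1-/-;hTDP1 cells, no CPT (DMSO vehicle only), 400 cells/well; compounds pin-transferred; ≥48 hr, 37 °C; CellTiter-Glo 30 min RT dark, luminescence read.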
# An asterisk follows results filed as active; u = inconclusive; x = no result given. Most compounds without a hit are left out; they make up all but 19% or so of the library. Unless noted, calls come from the whole dose curve; as a rule, active = well fitted curve in the direction sought with a large enough effect; inconclusive = small, poorly fitted or top-dose-only effect, or another doubt; inactive = no such curve, though single readings can be large; an effect the other way counts as inactive or inconclusive. Unless noted, % is set by controls: 0 for no effect and ±100 for the full control effect.
SMILES,HT1080-NT tox,TDP1 cell CPT,IL1B secr inh,ELG1 DNA repair,HT1080 IDH1KD tx,TDP1 cell noCPT
C[C@@H]1CN([C@@H](C)CO)C(=O)c2cc(NS(C)(=O)=O)ccc2O[C@@H](C)CCCCO[C@H]1CN(C)Cc1ccc2c(c1)OCO2,-3%,-7%,25,x,4%,u
CCCOCCOC(=O)c1[nH]c2c(c1C)C(=O)CC(c1cc(OC)ccc1OC)C2 (stereo unspecified),5.8µM*,5.2µM*,-72*,u,4.1µM*,5.8µM*
COc1ccc(OC)c(CC(=O)Nc2ccc3c(c2)c(=O)n(C)n3Cc2cccc(C(F)(F)F)c2)c1,-9%,29µM*,-15,x,-6%,u
COc1ccccc1C(=O)OCc1c(-c2ccccc2)ncc2ccccc12,-17%,16µM*,-19,16µM*,-29%,u
O=C(NCC(=O)N1CCN(c2ncccn2)CC1)c1ccc(F)cc1,-8%,13%,10,0%,6%,-12%
CC[C@H](C)[C@@H](NC(=O)O[C@@H]1C(=O)c2cc(Br)ccc2O[C@H]1c1cccc(OC)c1)C(=O)OC,0%,u,-26,-7%,-8%,u
CC1(C)C(N(O)C(=O)Nc2ccc(Cl)cc2)N(c2ccc(Cl)cc2)C(=O)N1CC(=O)NN (stereo unspecified),-35%,3%,-53*,30%,u,-2%
COc1cccc([C@@H]2Oc3ccc(Br)cc3C(=O)[C@H]2OC(=O)NC2CCCC2)c1,-24%,u,-61*,-18%,u,u
COc1ccc(OC)c(CN2C(=O)c3ccccc3C2c2nnnn2Cc2ccccc2)c1 (stereo unspecified),7%,u,-14,x,-1%,21µM*
Cn1c(=O)n(CC(=O)O)c(=O)c2c1nc1n2CCCN1c1ccc(Cl)cc1,x,-10%,x,x,x,2%
O=C(Nc1nccs1)c1ccc2ccccc2n1,u,-10%,79,u,-16%,-18%
Cc1ccc2oc(=O)n(CCOc3ccccc3Cl)c2c1,-6%,u,-2,0%,-6%,-29%
Cc1c(NC(=O)C(C)OC(=O)[C@@H](NC(=O)c2ccccc2)C(C)C)c(=O)n(-c2ccccc2)n1C (stereo partly specified),-1%,0%,18,4%,0%,-10%
Cc1noc(C)c1CSCC(=O)Nc1cc(S(=O)(=O)N2CCCCC2)ccc1OC(C)C,-3%,12µM*,-20,u,-6%,23µM*
Cc1cc(OCCCC(=O)Nc2cccc(-n3cnnn3)c2)ccc1Cl,-1%,u,-6,-3%,1%,12µM*
O=C(N/N=C/c1ccc(O)c(O)c1)N/N=C/c1ccc(O)c(O)c1,-11%,-21%,11,u,-20%,u
CC(=O)Nc1cccc(-c2ccnc3c2CC(C)(C(=O)Nc2cccc(OC(F)(F)F)c2)O3)c1 (stereo unspecified),9.2µM*,u,13,x,u,u
O=C(NNS(=O)(=O)c1ccccc1)C1CC(c2cccnc2)=NO1 (stereo unspecified),20%,6%,-2,-3%,15%,-25%
CC1=C(C)CC(C(=O)NCCCN2CCCC2=O)C(C(=O)O)C1 (stereo unspecified),9%,0%,8,-1%,7%,16%
CN(C)CCN1CCN(C(c2ccnc3ccccc23)c2nnnn2-c2ccc3c(c2)OCCO3)CC1 (stereo unspecified),-26%,-23%,-10,x,-2%,16µM*
COc1ccc(Cc2noc(CN3CCN(c4ccc(Cl)cn4)CC3)n2)cc1OC,-29%,u,u,u,-28%,18µM*
Cc1cc(N2CCCCC2C)nc(-c2ccccc2O)n1 (stereo unspecified),16%,23µM*,-10,u,-1%,21µM*
Cc1ccc(OC(C)C(=O)Nc2ccccc2C(=O)NCc2cccnc2)cc1C (stereo unspecified),1%,u,11,u,-2%,-29%
Cn1cc(C(=O)O)c(=O)c2cc(S(=O)(=O)N3CCOCC3)ccc21,x,16µM*,x,x,x,23µM*
CC(C)(C)C(=O)NCCCC(=O)O,x,-9%,x,x,x,-18%
SMILES,HT1080-NT tox,TDP1 cell CPT,IL1B secr inh,ELG1 DNA repair,HT1080 IDH1KD tx,TDP1 cell noCPT
Cc1cc(C(C)(C)C)oc1C(=O)N(CC(=O)NC1CCCC1)Cc1ccc(F)cc1,6%,21µM*,16,0%,-10%,u
COc1ccc(C(=O)NCc2nc(-c3cccc(C)c3)no2)cc1OC,x,u,x,x,x,16µM*
CCCNc1ncnc2nc[nH]c12,1%,u,4,5%,2%,-15%
COc1ccc(-c2cn3cccnc3n2)cc1NC(=O)C(C)C,x,x,x,21%,x,x
CCC1CN(C(=O)N2CCC(C(=O)NCCc3ccccc3OC)CC2)c2ccccc2O1 (stereo unspecified),-5%,u,-18,u,13%,13µM*
Cc1ccc(C(=O)NCC(=O)OCc2cc(=O)n3c(C)csc3n2)cc1,x,-4%,x,x,x,0%
CCOc1ccc(C(=O)OCc2cc(=O)n3nc(C4CCCCC4)sc3n2)cc1,x,u,x,x,x,16µM*
CN(C)c1nc(-c2ccccc2)nc(-c2ccc(Cl)cc2)c1C#N,0%,-2%,-16,u,12%,-17%
COc1ccc(NC(=O)CSc2cc(C(=O)c3nccn3C)c3ccccc3n2)cc1,-1%,1%,u,u,-3%,u
CCCCn1c(SCC(=O)Nc2cccc(OC)c2)nc2c(sc3ccccc32)c1=O,x,-8%,x,x,x,-19%
O=C(NNC(=O)c1cccc(C(F)(F)F)c1)c1ccc(-n2cnnn2)cc1,-20%,10%,22,0%,-12%,1%
